Measured values taken from the supplement of paper PMC10849652.
Targets with a hit are over-represented here; the source holds about 8,800 in all. About 0.5% of all pairs of compound and target were hits. Values without a mark were called inactive.

Tests used:
Experiment in all cases: log2 fold change, soluble protein after heating vs DMSO (PISA); higher = thermal stabilisation; K562 lysate, 10 uM; active = over 0.2 and 3.5 SD of the protein, either way, in both replicates (recomputed)
vemurafenib = compound: CCCS(=O)(=O)Nc1ccc(F)c(C(=O)c2c[nH]c3ncc(-c4ccc(Cl)cc4)cc23)c1F [vemurafenib]
In short: (§1)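 A 30 min treatment with 10 μM compound was applied to crude K562 extract at 1 mg/mL protein in PBS pH 7.4 with 1 mM MgCl2. Heating for 3 min spanned 48°C-58°C, after which aliquots were pooled, adjusted to 0.5% NP-40 at 4°C and spun at 21,000xg for 90 min. TMTpro 16plex LC-MS/MS of the supernatant, with channel sums equalised, gave values recorded as log-two fold change in thermal stability against solvent controls, from duplicates.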

[1] = compound: CCCS(=O)(=O)Nc1ccc(F)c(C(=O)c2c[nH]c3ncc(Cl)cc23)c1F
In short: as §1

barasertib = compound: CCN(CCCOc1ccc2c(Nc3cc(CC(=O)Nc4cccc(F)c4)[nH]n3)ncnc2c1)CCOP(=O)(O)O [barasertib]
In short: as §1

[2] = compound: CC[C@@H]1C(=O)N(C)c2cnc(Nc3ccc(C(=O)NC4CCN(C)CC4)cc3OC)nc2N1C1CCCC1
In short: as §1

volasertib = compound: CC[C@@H]1C(=O)N(C)c2cnc(Nc3ccc(C(=O)N[C@H]4CC[C@H](N5CCN(CC6CC6)CC5)CC4)cc3OC)nc2N1C(C)C [volasertib]
In short: as §1

[3] = compound: CCn1c(C(=O)N(C2CC2)C2CC2)cc2c3c(ncn3C)c(Nc3cc(C)n(C)n3)nc21
In short: as §1

[4] = compound: CCn1cc(-c2ccnc3[nH]c(-c4cccc(CN(C)C)c4)cc23)c(-c2ccc(NC(=O)N(C)C)cc2)n1
In short: as §1

[5] = compound: CN1CCC(CNc2ccc3ncc(-c4cccc(OC(F)(F)F)c4)n3n2)CC1
In short: as §1

saracatinib = compound: CN1CCN(CCOc2cc(OC3CCOCC3)c3c(Nc4c(Cl)ccc5c4OCO5)ncnc3c2)CC1 [saracatinib]
In short: as §1

sotrastaurin = compound: CN1CCN(c2nc(C3=C(c4c[nH]c5ccccc45)C(=O)NC3=O)c3ccccc3n2)CC1 [sotrastaurin]
In short: as §1

alvocidib = compound: CN1CC[C@H](c2c(O)cc(O)c3c(=O)cc(-c4ccccc4Cl)oc23)[C@H](O)C1 [alvocidib]
In short: as §1

Tubastatin A = compound: CN1CCc2c(c3ccccc3n2Cc2ccc(C(=O)NO)cc2)C1 [Tubastatin A]
In short: as §1

[6] = compound: CNC(=O)C1=CC=CC=C1NC2=NC(=NC=C2Cl)NC3=C(C=C(C=C3)N4CCOCC4)OC
In short: as §1

defactinib = compound: CNC(=O)c1ccc(Nc2ncc(C(F)(F)F)c(NCc3nccnc3N(C)S(C)(=O)=O)n2)cc1 [defactinib]
In short: as §1

[7] = compound: CNc1nc(-c2ccc3c(N)n[nH]c3c2)cc(N2C[C@@H](C(=O)NC3CCCCC3)CC[C@H]2C)n1
In short: as §1

encorafenib = compound: COC(=O)N[C@@H](C)CNc1nccc(-c2cn(C(C)C)nc2-c2cc(Cl)cc(NS(C)(=O)=O)c2F)n1 [encorafenib]
In short: as §1

[8] = compound: COC(=O)[C@H](CCSC)NC(=O)C1=C(C=C(C=C1)NC[C@H](CS)N)C2=CC=CC=C2
In short: as §1

alisertib = compound: COc1cc(Nc2ncc3c(n2)-c2ccc(Cl)cc2C(c2c(F)cccc2OC)=NC3)ccc1C(=O)O [alisertib]
In short: as §1

[9] = compound: COc1cc2nc(-c3cc(F)ccc3O)nc(N[C@@H]3CNC[C@H]3C(C)(C)O)c2cc1OC
In short: as §1

gefitinib = compound: COc1cc2ncnc(Nc3ccc(F)c(Cl)c3)c2cc1OCCCN1CCOCC1 [gefitinib]
In short: as §1

Sequence of UniProt P15313 (P15313 whole entry, looked up): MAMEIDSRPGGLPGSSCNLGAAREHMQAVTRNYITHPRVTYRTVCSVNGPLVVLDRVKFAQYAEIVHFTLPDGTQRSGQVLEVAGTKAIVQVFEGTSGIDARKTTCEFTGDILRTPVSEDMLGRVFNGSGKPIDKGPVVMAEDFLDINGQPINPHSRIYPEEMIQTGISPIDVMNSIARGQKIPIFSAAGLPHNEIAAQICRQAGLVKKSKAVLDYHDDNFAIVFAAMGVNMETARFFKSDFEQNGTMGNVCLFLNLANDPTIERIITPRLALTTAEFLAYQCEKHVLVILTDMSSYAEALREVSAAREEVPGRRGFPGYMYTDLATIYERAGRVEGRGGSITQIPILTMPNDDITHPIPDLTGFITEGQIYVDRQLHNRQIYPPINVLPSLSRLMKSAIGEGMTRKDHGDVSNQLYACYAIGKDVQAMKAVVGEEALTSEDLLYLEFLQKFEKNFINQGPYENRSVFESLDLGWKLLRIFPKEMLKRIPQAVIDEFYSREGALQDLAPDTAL
Sequence of UniProt Q13315 (Q13315 whole entry, looked up): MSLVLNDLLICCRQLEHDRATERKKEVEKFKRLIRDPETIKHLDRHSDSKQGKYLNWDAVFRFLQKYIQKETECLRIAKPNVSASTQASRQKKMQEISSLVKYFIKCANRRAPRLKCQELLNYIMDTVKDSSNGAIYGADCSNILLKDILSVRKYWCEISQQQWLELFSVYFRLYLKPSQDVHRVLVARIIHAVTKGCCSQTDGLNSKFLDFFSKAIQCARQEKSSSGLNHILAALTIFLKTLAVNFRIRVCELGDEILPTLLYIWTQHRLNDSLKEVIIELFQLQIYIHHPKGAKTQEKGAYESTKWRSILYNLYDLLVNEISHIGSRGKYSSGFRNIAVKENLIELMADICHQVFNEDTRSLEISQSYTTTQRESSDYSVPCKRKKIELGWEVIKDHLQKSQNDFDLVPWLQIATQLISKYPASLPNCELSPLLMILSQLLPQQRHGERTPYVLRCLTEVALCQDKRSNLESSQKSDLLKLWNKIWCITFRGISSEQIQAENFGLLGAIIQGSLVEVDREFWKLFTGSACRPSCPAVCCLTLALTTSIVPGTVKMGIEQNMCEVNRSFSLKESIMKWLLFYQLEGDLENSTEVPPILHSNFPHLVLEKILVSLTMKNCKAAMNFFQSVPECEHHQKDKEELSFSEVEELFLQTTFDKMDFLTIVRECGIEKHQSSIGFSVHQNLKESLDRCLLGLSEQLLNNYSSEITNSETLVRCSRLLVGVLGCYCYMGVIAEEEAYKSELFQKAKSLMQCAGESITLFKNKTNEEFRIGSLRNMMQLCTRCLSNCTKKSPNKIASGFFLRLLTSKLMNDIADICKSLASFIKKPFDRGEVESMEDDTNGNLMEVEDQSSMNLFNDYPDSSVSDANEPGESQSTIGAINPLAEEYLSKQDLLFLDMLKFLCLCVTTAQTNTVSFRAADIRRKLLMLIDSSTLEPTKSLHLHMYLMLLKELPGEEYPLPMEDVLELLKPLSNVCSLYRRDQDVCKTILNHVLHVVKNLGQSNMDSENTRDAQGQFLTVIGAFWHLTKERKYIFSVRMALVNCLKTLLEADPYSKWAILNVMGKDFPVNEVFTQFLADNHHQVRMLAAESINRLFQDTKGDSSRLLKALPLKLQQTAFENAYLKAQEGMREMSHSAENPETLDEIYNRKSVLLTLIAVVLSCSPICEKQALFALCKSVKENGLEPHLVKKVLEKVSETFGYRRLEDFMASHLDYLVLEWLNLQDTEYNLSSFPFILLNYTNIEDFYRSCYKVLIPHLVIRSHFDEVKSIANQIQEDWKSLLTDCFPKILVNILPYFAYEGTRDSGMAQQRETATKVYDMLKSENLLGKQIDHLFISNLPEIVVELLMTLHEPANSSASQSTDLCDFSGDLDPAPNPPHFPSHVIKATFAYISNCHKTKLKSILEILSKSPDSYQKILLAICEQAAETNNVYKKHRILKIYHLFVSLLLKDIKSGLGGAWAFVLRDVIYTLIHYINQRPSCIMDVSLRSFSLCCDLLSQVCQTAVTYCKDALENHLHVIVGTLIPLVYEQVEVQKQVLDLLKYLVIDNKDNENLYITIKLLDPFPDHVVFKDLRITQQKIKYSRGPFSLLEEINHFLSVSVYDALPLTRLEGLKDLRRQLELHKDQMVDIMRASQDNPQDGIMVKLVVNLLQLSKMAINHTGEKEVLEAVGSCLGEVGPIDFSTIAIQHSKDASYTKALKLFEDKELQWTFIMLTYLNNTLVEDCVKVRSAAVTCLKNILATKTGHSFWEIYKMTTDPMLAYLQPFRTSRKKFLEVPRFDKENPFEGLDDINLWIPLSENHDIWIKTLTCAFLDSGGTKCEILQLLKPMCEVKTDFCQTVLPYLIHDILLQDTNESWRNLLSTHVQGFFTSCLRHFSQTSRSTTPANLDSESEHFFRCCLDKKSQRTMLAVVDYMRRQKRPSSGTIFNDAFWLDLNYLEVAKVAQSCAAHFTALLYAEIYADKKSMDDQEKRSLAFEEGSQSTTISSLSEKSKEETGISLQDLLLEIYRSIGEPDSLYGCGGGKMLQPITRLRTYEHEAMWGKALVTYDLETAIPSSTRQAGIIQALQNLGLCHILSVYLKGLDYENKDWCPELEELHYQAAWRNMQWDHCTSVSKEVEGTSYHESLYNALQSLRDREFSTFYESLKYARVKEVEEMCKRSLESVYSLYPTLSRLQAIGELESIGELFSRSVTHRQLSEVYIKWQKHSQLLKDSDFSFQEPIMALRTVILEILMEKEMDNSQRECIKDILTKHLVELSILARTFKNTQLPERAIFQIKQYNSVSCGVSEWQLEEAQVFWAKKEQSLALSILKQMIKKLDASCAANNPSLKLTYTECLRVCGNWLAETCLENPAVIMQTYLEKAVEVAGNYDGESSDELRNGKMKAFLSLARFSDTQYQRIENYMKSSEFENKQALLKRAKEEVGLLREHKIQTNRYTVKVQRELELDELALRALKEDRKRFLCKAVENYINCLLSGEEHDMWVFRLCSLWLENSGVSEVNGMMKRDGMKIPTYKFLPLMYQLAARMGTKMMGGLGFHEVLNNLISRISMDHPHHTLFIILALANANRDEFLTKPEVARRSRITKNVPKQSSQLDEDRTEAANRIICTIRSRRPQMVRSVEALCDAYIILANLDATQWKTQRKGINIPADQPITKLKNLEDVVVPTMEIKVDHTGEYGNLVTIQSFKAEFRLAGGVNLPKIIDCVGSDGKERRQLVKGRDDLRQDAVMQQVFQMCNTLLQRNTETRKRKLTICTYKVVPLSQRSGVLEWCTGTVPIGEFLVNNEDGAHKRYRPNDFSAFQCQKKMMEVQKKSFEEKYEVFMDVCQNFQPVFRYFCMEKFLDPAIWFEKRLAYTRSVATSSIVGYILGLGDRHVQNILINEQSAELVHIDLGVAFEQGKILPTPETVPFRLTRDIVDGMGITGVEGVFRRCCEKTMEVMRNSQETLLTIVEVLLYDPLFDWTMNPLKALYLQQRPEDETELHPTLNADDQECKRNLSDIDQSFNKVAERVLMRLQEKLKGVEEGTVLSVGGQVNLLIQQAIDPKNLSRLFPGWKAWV
Sequence of UniProt P45973 (P45973 whole entry, looked up): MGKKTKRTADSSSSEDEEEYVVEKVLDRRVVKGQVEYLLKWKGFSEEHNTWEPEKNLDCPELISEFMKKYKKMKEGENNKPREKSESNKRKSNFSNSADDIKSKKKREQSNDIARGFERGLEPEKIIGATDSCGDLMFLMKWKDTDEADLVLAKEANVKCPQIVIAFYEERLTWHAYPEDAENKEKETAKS
Sequence of UniProt Q13042 (Q13042 whole entry, looked up): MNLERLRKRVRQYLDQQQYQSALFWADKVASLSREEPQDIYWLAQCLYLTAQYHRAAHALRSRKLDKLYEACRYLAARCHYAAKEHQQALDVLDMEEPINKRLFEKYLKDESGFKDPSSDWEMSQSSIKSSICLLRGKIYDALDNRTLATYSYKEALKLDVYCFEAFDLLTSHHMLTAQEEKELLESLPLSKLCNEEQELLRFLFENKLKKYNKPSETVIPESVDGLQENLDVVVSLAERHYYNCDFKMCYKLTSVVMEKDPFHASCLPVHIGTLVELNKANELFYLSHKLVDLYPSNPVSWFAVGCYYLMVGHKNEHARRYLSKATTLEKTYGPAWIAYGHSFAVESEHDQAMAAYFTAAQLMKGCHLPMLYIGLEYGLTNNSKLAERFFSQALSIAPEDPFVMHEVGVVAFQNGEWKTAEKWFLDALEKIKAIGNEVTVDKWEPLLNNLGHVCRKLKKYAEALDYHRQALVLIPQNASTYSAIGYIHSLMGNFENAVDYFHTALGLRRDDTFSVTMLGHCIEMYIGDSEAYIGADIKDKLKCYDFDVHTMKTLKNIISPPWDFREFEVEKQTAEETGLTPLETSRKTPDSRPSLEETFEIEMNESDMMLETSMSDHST
Sequence of UniProt P49069 (P49069 whole entry, looked up): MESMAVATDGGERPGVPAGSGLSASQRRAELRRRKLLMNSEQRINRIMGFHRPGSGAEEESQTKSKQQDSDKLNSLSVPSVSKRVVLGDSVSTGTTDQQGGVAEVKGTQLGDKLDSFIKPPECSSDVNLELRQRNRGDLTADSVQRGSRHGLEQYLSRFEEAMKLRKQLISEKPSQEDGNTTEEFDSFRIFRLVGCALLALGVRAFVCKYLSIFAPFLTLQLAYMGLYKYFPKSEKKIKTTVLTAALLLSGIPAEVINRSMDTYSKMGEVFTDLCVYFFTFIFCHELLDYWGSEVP
Sequence of UniProt Q9Y2V0 (Q9Y2V0 whole entry, looked up): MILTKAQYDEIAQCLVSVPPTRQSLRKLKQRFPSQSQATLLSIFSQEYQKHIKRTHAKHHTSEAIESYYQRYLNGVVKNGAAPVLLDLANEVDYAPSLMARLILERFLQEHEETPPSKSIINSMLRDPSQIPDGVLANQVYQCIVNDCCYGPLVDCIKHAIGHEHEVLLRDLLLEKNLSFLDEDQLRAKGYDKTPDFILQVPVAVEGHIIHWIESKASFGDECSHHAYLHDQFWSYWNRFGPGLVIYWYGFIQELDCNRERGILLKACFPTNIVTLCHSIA

Target | log2 fold change (vemurafenib) | log2 fold change [1] | log2 fold change (barasertib) | log2 fold change [2] | log2 fold change (volasertib) | log2 fold change [3] | log2 fold change [4] | log2 fold change [5] | log2 fold change (saracatinib) | log2 fold change (sotrastaurin) | log2 fold change (alvocidib) | log2 fold change (Tubastatin A) | log2 fold change [6] | log2 fold change (defactinib) | log2 fold change [7] | log2 fold change (encorafenib) | log2 fold change [8] | log2 fold change (alisertib) | log2 fold change [9] | log2 fold change (gefitinib)
ATP6V1B1 (UniProt P15313) | -0.009 | -0.013 | -0.012 | 0.016 | 0.03 | 0.006 | -0.288 (active) | 0.158 | -0.006 | 0.006 | -0.118 | 0.095 | 0.018 | -0.005 | 0.031 | -0.032 | 0.017 | 0.023 | 0.009 | -0.033
C3 (UniProt P01024) | -0.02 | 0.042 | 0.059 | 0.07 | 0.009 | -0.096 | -0.134 | 0.039 | 0.001 | 0.014 | -0.027 | 0.051 | 0.041 | 0.01 | 0.008 | 0 | 0.054 | -0.031 | -0.005 | 0.05
CDKN2AIP (UniProt Q9NXV6) | 0.017 | 0.022 | -0.028 | 0.082 | -0.008 | -0.026 | -0.049 | 0.03 | -0.004 | 0.01 | -0.008 | -0.066 | -0.016 | -0.011 | 0.054 | 0.023 | 0.236 (active) | 0.021 | -0.003 | -0.073
CBX5 (UniProt P45973) | 0.028 | 0.026 | -0.025 | 0.018 | 0.016 | -0.073 | -0.215 (active) | 0.066 | 0.001 | 0.016 | -0.07 | 0.037 | 0.073 | -0.011 | 0.021 | -0.035 | -0.007 | -0.054 | 0.021 | 0.009
CDC16 (UniProt Q13042) | -0.042 | 0.001 | -0.018 | -0.074 | -0.063 | 0.043 | 0.046 | -0.041 | -0.005 | 0.02 | 0.012 | -0.1 | 0.002 | -0.024 | -0.097 | 0.032 | -0.133 | -0.008 | -0.037 | 0.017
CAMLG (UniProt P49069) | -0.027 | 0 | -0.021 | 0.026 | 0.002 | -0.089 | 0.257 (active) | -0.04 | -0.026 | -0.002 | 0.051 | -0.037 | 0.044 | 0.067 | -0.012 | 0.09 | -0.13 | 0.136 | 0.006 | 0.028
CARD11 (UniProt Q9BXL7) | 0.088 | 0.012 | -0.075 | -0.087 | -0.071 | 0.082 | -0.024 | -0.014 | 0.063 | 0.002 | 0.073 | -0.023 | 0.022 | -0.005 | -0.029 | -0.021 | 0.072 | -0.028 | 0.025 | 0.014
ATE1 isoform 2 (UniProt O95260) | 0.118 | -0.006 | 0.069 | 0.019 | -0.013 | 0.014 | 0.032 | 0.126 | 0.006 | -0.016 | -0.116 | -0.008 | 0.036 | 0 | 0.038 | -0.013 | 0.109 | 0.021 | 0.004 | -0.038
CHD4 isoform 2 (UniProt Q14839) | 0 | 0.002 | 0.028 | -0.003 | -0.002 | 0.022 | -0.054 | -0.017 | 0.002 | 0.02 | -0.004 | -0.069 | -0.014 | 0.007 | 0.017 | 0.013 | 0.087 | 0.016 | -0.007 | -0.014
CHCHD4 isoform 2 (UniProt Q8N4Q1) | 0.144 | 0.015 | 0.109 | 0.072 | 0.057 | -0.1 | -0.415 (active) | 0.228 | 0.05 | -0.007 | -0.145 | 0.026 | 0.027 | -0.044 | 0.045 | 0.062 | -0.039 | 0.024 | 0.016 | -0.015
C15orf41 (UniProt Q9Y2V0) | 0.151 | 0.005 | 0.095 | -0.089 | 0.041 | -0.049 | -0.143 | 0.037 | -0.018 | -0.016 | -0.002 | -0.036 | 0.039 | -0.13 | 0.002 | 0.126 | -0.043 | 0.023 | 0.09 | 0.006
ATM (UniProt Q13315) | -0.063 | -0.004 | 0.041 | 0.005 | -0.078 | 0.021 | -0.089 | 0.071 | -0.011 | 0.032 | -0.048 | 0.013 | 0.013 | 0.105 | -0.005 | -0.031 | 0.087 | -0.01 | 0.078 | 0.022
BRD4 (UniProt O60885) | 0.049 | 0.016 | -0.007 | 0.538 (active) | 0.217 (active) | -0.008 | -0.007 | 0.037 | -0.025 | -0.012 | -0.003 | -0.001 | 0.02 | -0.05 | 0.036 | 0 | 0.03 | 0.038 | -0.03 | 0.034
ATG13 isoform 2 (UniProt O75143) | -0.05 | 0.042 | 0.024 | 0.036 | 0.007 | 0.015 | -0.281 (active) | 0.077 | 0.005 | 0.053 | -0.106 | -0.035 | 0.013 | 0.03 | 0.026 | 0.054 | -0.045 | 0.038 | 0.017 | -0.013
CALB2 (UniProt P22676) | 0.064 | 0.046 | 0.375 (active) | -0.036 | 0.017 | 0.023 | -0.065 | 0.066 | -0.008 | -0.061 | -0.028 | -0.022 | -0.028 | -0.062 | 0.034 | -0.014 | -0.003 | -0.008 | -0.01 | 0.112
C2CD5 isoform 3 (UniProt Q86YS7) | 0.068 | 0.022 | 0.049 | 0.062 | -0.025 | -0.069 | -0.309 (active) | 0.162 | 0.058 | -0.023 | -0.157 | 0.006 | -0.003 | -0.002 | 0.01 | 0.054 | -0.028 | -0.016 | 0.016 | 0.054
